Results taken from PubChem BioAssay AID488815 (Broad Institute, 2010).
Measured potencies and affinities stand elsewhere. Inconclusive results are not listed. Activity calls are given as the source filed them. How the calls were made is not given here.

Biological target: CAAX prenyl protease 1 (Saccharomyces cerevisiae (strain ATCC 204508 / S288c)) (UniProt P47154)
Assay: Ste24 protease inhibitors, dose response, biochemical, S. cerevisiae, plate reader, cherry-pick (AID 488815)

Sequence of CAAX prenyl protease 1 (Saccharomyces cerevisiae (strain ATCC 204508 / S288c)) (P47154 whole entry, looked up): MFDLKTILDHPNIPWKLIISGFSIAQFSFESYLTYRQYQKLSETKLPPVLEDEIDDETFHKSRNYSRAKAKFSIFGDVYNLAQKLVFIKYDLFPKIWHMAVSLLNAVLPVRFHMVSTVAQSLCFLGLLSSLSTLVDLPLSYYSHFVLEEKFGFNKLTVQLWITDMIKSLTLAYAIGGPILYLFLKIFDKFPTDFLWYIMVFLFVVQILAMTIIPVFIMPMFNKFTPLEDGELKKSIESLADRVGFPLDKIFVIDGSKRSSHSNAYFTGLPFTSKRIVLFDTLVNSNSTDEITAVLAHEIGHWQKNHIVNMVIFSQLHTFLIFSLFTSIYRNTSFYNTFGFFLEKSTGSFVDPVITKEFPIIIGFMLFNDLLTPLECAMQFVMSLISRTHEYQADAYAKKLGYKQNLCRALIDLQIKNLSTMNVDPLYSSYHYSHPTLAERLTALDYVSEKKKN

Row | SMILES | outcome
1 | C=C(C)C1(O)OC(=O)C=C1OC (stereo not given) | inactive
2 | O=C(Nc1ncccn1)c1ccc([N+](=O)[O-])cc1 | inactive
3 | CCCC(=O)N1CCN(c2ccc(NC(=O)c3cc4ccccc4o3)cc2Cl)CC1 | inactive
4 | CN(C(=O)COC(=O)c1cn(-c2ccccc2)nc1-c1ccccc1)C1CCS(=O)(=O)C1 (stereo not given) | inactive
5 | COc1ccc(/C=N/NC(=O)c2ccc(Cl)cc2)cc1COC(C)=O | inactive
6 | COc1ccc(Cl)cc1Nc1nc(C)nc2c1oc1ccccc12 | inactive
7 | COC(C[C@H](O)C[C@H](O)[C@@H](C)OCc1ccccc1)OC | inactive
8 | CCOC(=O)c1c(NC(=O)c2cccc(N3C(=O)CCC3=O)c2)sc(C)c1C | inactive
9 | Cc1ccc(C(=O)c2c3ccccc3[n+]([O-])n2CCO)cc1 | inactive
10 | Clc1cccc(CN2CCc3c([nH]c4ccccc34)C2)c1Cl | inactive
11 | CCN(CC)c1ccc(C(=O)c2ccccc2C(=O)O)c(O)c1 | inactive
12 | NC(=O)c1nsc(C(=O)N(c2ccccc2F)C(C(=O)NCc2ccccc2)c2ccc(O)cc2)c1N (stereo not given) | inactive
13 | O=C(Nc1ccc(S(=O)(=O)Nc2ccccc2)cc1)C1COc2ccccc2O1 (stereo not given) | inactive
14 | CCOc1ccc(NC(=O)CCSc2ccc(C)cc2)cc1 | inactive
15 | CC1CCN(C(=O)c2cc3nc(-c4ccccc4)cc(-c4ccccc4)n3n2)CC1 | inactive
16 | COCCN1C(=O)/C(=C/c2ccc(Oc3ccc([N+](=O)[O-])cn3)c(OC)c2)SC1=Nc1ccccc1 | inactive
17 | COc1cc(-c2nc3ccccn3c2/N=C/c2cccc(OC)c2O)ccc1O | inactive
18 | CC(C)c1cccc(OCC(=O)Nc2ccc(S(=O)(=O)Nc3ccccn3)cc2)c1 | inactive
19 | COc1ccc(C)cc1NC(=O)CN1C(=O)COc2ccc(S(=O)(=O)N3CCOCC3)cc21 | inactive
20 | Cc1ccc(S(=O)(=O)c2cn(C)c3cc(N4CCOCC4)c(F)cc3c2=O)cc1 | inactive

Row | SMILES | outcome
21 | COc1ccc(S(=O)(=O)N(CC(=O)N2CCCC2)Cc2ccccc2)cc1 | inactive
22 | CCN1CCN(CC(O)COc2ccc3c(C)cc(=O)oc3c2)CC1 (stereo not given) | inactive
23 | COc1ccccc1/C=C/C=N/NC(=O)CN1CCN(S(=O)(=O)c2ccc(C)cc2)CC1 | inactive
24 | Cc1nc(N2CCCCC2)c2c(C)c(C(=O)Nc3ccccc3C(F)(F)F)sc2n1 | inactive
25 | Cc1ccccc1NS(=O)(=O)c1ccc(C(=O)NCC(c2ccccc2)N(C)C)cc1 (stereo not given) | inactive
26 | COc1ccc(OCC(=O)NS(=O)(=O)c2ccc(Cl)cc2)cc1 | inactive
27 | CCn1c(C)nc2c(=O)oc3ccccc3c21 | inactive
28 | COc1ccc(C2CC(c3ccccc3)=NN2C(=O)c2ccc(Cl)c([N+](=O)[O-])c2)cc1 (stereo not given) | inactive
29 | O=S(=O)(c1ccccc1)c1nc(-c2ccco2)oc1N1CCCCC1 | inactive
30 | COC(C[C@@H](O)C[C@H](O)[C@H](C)OCc1ccccc1)OC | inactive
31 | COc1ccc(-n2nc(C(=O)NCC(=O)N3CCC(C)CC3)c3ccccc3c2=O)cc1 | inactive
32 | Nc1c(Cl)cc(C2=NCCn3nc4cc(C(F)(F)F)ccc4c32)cc1Cl | inactive
33 | Cc1cc(C)n2nc(CC(=O)NNC(=O)c3ccc(N(C)C)cc3)nc2n1 | inactive
34 | c1ccc(Nc2cccc(Nc3ccccc3)n2)cc1 | inactive
35 | Cc1ccc(NC(=O)CCc2ccc(S(=O)(=O)NC3CCCCC3)cc2)cc1 | inactive
36 | Cc1nc(N2CCOCC2)c2c(C)c(C(=O)Nc3ccc(C(F)(F)F)cc3)sc2n1 | inactive
37 | Clc1ccc(CN2CCc3c([nH]c4ccccc34)C2)cc1Cl | inactive
38 | CC(C)N1CCN(S(=O)(=O)c2ccc3ccccc3c2)CC1 | inactive
39 | C/C(CC(=O)NCc1ccco1)=N\NC(=O)c1ccc([N+](=O)[O-])cc1Cl | inactive
40 | O=C(Nc1cc(S(=O)(=O)N2CCOCC2)ccc1N1CCCC1)c1cnccn1 | inactive
